From PubChem
Sampled rows, rich in hits. Any-hit rate of the full collection: about 10%.
Luc counter – Kinase-Glo luciferase inhibition (counter-screen); Q27757; Kinase-Glo luciferase, ATP luminescence, 8 min; Potency, µM (highest dose often 38.3 µM), most hits filed as inhibitors; hit rate 0.28% among 200,000; AID 1379; active means well fitted inhibition curve with a large enough effect; inconclusive means small, poorly fitted or top-dose-only effect; further: nearly all actives have a fitted effect of over 60% in size
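Light output from Kinase-Glo luciferase with luciferin and 10 uM ATP in 50 mM imidazole pH 7.2, KCl, MgCl2, Tween 20, BSA; compound pin-delivered, 8-min ambient incubation, then luminescence read.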
IMPase inh – IMPase inhibition in cells; AID 901; inhibition (IP1 accumulation), % at 46.1 µM; CHO-M1 cells, IP1 accumulation, HTRF TR-FRET ratio; P97697; 120,000 tested, under 10 active; active means well fitted curve in the direction sought with a large enough effect in the signal ratio, not every such curve was filed as active; inconclusive means small, poorly fitted or top-dose-only effect, or a change in a side signal; inactive means no such curve, though single readings can be large or run the other way; the % refers to the signal ratio;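 further: cells stimulated with carbachol in lithium chloride buffer; higher means more IMPase inhibition seen as more IP1 and lower FRET ratio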
Target sequence (P97697 whole entry, looked up): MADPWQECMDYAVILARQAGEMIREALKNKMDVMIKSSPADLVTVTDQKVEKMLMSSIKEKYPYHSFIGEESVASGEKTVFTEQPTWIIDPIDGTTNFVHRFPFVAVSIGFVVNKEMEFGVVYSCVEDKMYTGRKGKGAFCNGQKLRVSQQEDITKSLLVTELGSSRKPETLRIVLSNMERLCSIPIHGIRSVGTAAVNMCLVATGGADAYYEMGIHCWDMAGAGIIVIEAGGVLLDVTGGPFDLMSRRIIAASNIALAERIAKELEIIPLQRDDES
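Elevated IP1 in lysates lowers TR-FRET signal (665/620 ratio and 620 channel reported). Cells were CHO-M1, given carbachol (50 uM as added) plus 50mM LiCl, pH 7.4, 30 min, 37C; compounds titrated up to 46 uM; AC50 by Hill equation.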
PNC inhibitor – inhibitors of perinucleolar compartment assembly; PC3M PTB-GFP, PNC prevalence imaging, 16 h; hits give low values; hit rate 3.1% among 140,000; activity change (PNC), negative = inhibition, % at 10 µM;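 active means readout at or below -70, meaning at least 70% loss of cells showing the perinucleolar compartment, a nuclear body marking cancer cells; inconclusive means readout between -30 and a set limit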
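PC3M cells stably expressing PTB-GFP, 750–1000 cells/well, treated 16 h at 37 °C with compound (23 nl of library stock), in duplicate. After paraformaldehyde fixation and Hoechst stain, imaged at 20x; PNC prevalence scored by image analysis.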
HPGD block – HPGD (human) dehydrogenase inhibition; Potency, µM, hits mostly inhibitors; P15428; AID 894; purified HPGD, NADH fluorescence kinetic, PGE2 substrate; hit rate 4.3% among 150,000
Target sequence (P15428 whole entry, looked up): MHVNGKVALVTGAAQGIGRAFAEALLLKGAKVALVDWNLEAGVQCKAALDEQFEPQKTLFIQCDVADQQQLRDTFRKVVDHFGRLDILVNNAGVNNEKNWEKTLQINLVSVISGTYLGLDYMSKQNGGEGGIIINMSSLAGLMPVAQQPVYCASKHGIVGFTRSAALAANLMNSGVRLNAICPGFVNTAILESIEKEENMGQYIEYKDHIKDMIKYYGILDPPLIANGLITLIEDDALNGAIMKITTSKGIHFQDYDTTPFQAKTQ
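NADH formation kinetics: reaction with 30 uM PGE2 and 1 mM NAD+ (final), 20 nM enzyme, Tris-HCl pH 8 with Tween 20, after 15 min compound preincubation at room temperature. Fluorescence change, last versus first of five reads.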
ALDH1A1 block – ALDH1A1 (human) enzyme inhibition. P00352. Purified ALDH1A1, NADH fluorescence, propionaldehyde substrate. Potency, µM (series often up to 75.3 µM), most hits filed as inhibitors. hit rate 7.3% among 220,000. AID 1030
LMNA splice mod – modulators of lamin A splicing; HeLa LMNA splicing GFP/RFP minigene ratio, 48 h; Potency, µM (series often up to 46.1 µM), most hits filed as inhibitors; hit rate 0.01% among 200,000; AID 1487; active means well fitted inhibition curve with a large enough effect in the signal ratio, with a control signal flat, not every such curve was filed as active; inconclusive means small, poorly fitted or top-dose-only effect, or effect the other way, or a change in a side signal; the % refers to the signal ratio
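S3 HeLa cells stably expressing lamin A-EGFP splicing minigene plus DsRed2, 600 cells/well, 48 h compound exposure at 37C. Laser-scanning cytometry; analysed as GFP (500-530 nm)/RFP (575-640 nm) total intensity ratio; 0.5% DMSO vehicle.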
Of the large screens only hits and unclear results are named; the others gave an inactive call; ! = not active in a repeat. Unless noted, the call rests on the fitted dose curve; in most records, active means well fitted inhibition curve with a large enough effect (not every such curve was filed as active); inconclusive means small, poorly fitted or top-dose-only effect, or another doubt; inactive means no such curve, though single readings can be large or run the other way.

COc1cccc2cc(C(=O)N3C(C)CCCC3C)c(=O)oc12 (centres undefined)	HPGD block 28µM
CCCCN(C)Cc1c(O)ccc2c(-c3ccccc3)cc(=O)oc12	HPGD block inconclusive, ALDH1A1 block inconclusive
CN(C)CC/C=C1\c2ccccc2COc2ccccc21	ALDH1A1 block 18µM!, LMNA splice mod inconclusive
Oc1c(Cl)cc(Cl)cc1C1=NNC(c2ccc(Cl)cc2)C1 (centres undefined)	ALDH1A1 block 6.3µM (no result: IMPase inh, PNC inhibitor, HPGD block, LMNA splice mod)
Cc1cc(-c2csc(N)n2)c(C)n1CCc1ccccc1	PNC inhibitor -107.7, ALDH1A1 block inconclusive
O=C(COc1ccccc1[N+](=O)[O-])N/N=C/c1ccc(O)c([N+](=O)[O-])c1	ALDH1A1 block 25.1µM (no result: IMPase inh, PNC inhibitor, HPGD block)
COc1ccc(NC(=O)N2CCOc3ccc(Cl)cc32)cc1	none (no result: Luc counter, IMPase inh, PNC inhibitor, HPGD block, ALDH1A1 block)
O=C(NNc1ccccc1[N+](=O)[O-])NC1CCCCC1	ALDH1A1 block 25.1µM (no result: IMPase inh, PNC inhibitor, HPGD block)
COc1ccc(-n2c(SCC(=O)N3CCCc4ccccc43)nc3c([nH]c4ccccc43)c2=O)cc1	none (no result: Luc counter, IMPase inh, PNC inhibitor, HPGD block, ALDH1A1 block)
Cc1cccc(NC(=O)CN2C(=O)S/C(=C\c3ccc(-c4cccc(C(=O)O)c4C)o3)C2=O)c1	none (no result: IMPase inh, PNC inhibitor, HPGD block, LMNA splice mod)
CCN1CCN(C(=O)CSc2cc(=O)n(CC)c3ccccc23)CC1	HPGD block inconclusive, LMNA splice mod inconclusive
COc1cc2[nH]c(=S)nc(NCCCOC(C)C)c2cc1OC	HPGD block 18µM, ALDH1A1 block inconclusive
COc1ccc(-n2c(Cc3ccccc3)nnc2SCC(=O)N2CCCc3ccccc32)cc1	PNC inhibitor -100.0, ALDH1A1 block 11.2µM
CN(C)CCNc1oc(-c2ccc(COc3ccc(Cl)cc3)o2)nc1C#N	none (no result: Luc counter, IMPase inh, PNC inhibitor, HPGD block, ALDH1A1 block)
Cc1ccc(-c2nn(-c3ccccc3)cc2NC(=O)CCl)cc1	ALDH1A1 block 20µM, LMNA splice mod inconclusive (no result: IMPase inh, PNC inhibitor, HPGD block)
Cc1csc(SCc2ccc(C(=O)O)cc2)n1	PNC inhibitor -111
O=C(CN1C(=O)c2ccccc2S1(=O)=O)NCc1ccccc1Cl	PNC inhibitor -119
CSc1ccc(NC(=O)[C@H]2CCCC[C@@H]2C(=O)O)cc1	none (no result: IMPase inh, PNC inhibitor, LMNA splice mod)
COc1ccccc1CNC(=O)Cc1ccc(Br)cc1	ALDH1A1 block inconclusive (no result: IMPase inh)
CCOC(=O)CCn1c(=O)c2c(nc(Br)n2Cc2ccccc2)n(C)c1=O	ALDH1A1 block inconclusive
Cc1ccc(C(=O)O)cc1-c1ccc(C=C2C(=O)c3ccccc3C2=O)o1	ALDH1A1 block 5.01µM (no result: IMPase inh, PNC inhibitor, HPGD block, LMNA splice mod)
COc1ccc2c(c1)O[C@@H](c1cccc(C(F)(F)F)c1)[C@H](OC(=O)NS(=O)(=O)c1ccc(C)cc1)C2=O	none (no result: IMPase inh, PNC inhibitor, LMNA splice mod)
COc1ccc(NC(=O)/C=C/c2ccc(Br)o2)cn1	ALDH1A1 block 22µM (no result: Luc counter, IMPase inh, PNC inhibitor, HPGD block, LMNA splice mod)
COC(=O)C1=C(C)[C@@H](O)[C@@H](C)[C@H](c2c(OC)c(OC)c(C)c(OC)c2OC)O1	none (no result: Luc counter, IMPase inh, PNC inhibitor, HPGD block, LMNA splice mod)
O=C(c1ccccc1Cl)N(Cc1ccco1)c1ccccn1	none (no result: Luc counter, IMPase inh, PNC inhibitor, HPGD block, ALDH1A1 block)
O=S(=O)(c1ccc2oc(=S)[nH]c2c1)N1CCCCC1	ALDH1A1 block 20µM (no result: Luc counter, IMPase inh, PNC inhibitor, HPGD block, LMNA splice mod)
COC(=O)c1ccccc1NC(=O)CN1C(=O)c2ccccc2S1(=O)=O	PNC inhibitor inconclusive, ALDH1A1 block 25µM
COC(=O)c1ccc(CSc2nnc(-c3ccncc3)n2Cc2ccccc2)o1	ALDH1A1 block 25.1µM (no result: Luc counter, HPGD block)
COc1ccccc1NS(=O)(=O)c1cccc(C(=O)NN=C2CCCC2)c1	ALDH1A1 block 12.6µM (no result: IMPase inh, PNC inhibitor, HPGD block, LMNA splice mod)
O=C1C(=Cc2ccc(Br)o2)C(=O)c2ccccc21	PNC inhibitor inconclusive, HPGD block 31.6µM
COc1ccccc1N1CCN(C(=O)CSc2nnc(NC(=O)C(C)C)s2)CC1	ALDH1A1 block 8.9µM, LMNA splice mod inconclusive (no result: IMPase inh, PNC inhibitor, HPGD block)
Cc1cn(C)c(CC(=O)Nc2cccc(Cl)c2C)c1C(=O)O	none (no result: Luc counter, IMPase inh, PNC inhibitor, HPGD block, ALDH1A1 block)
Cc1cc(N=Cc2c(O)ccc3cc(Br)ccc23)no1	HPGD block 10µM, ALDH1A1 block 1.78µM, LMNA splice mod inconclusive (no result: IMPase inh)
CCOC(=O)Cn1cnc2c(nnn2Cc2ccc(Cl)cc2)c1=O	none
Cn1c(-c2ccccc2)n[nH]c1=S	none (no result: Luc counter, IMPase inh, PNC inhibitor, HPGD block, LMNA splice mod)
COc1cc(/C=C2\SC(=S)NC2=O)ccc1OS(=O)(=O)c1ccccc1	PNC inhibitor inconclusive, HPGD block 8.9µM, ALDH1A1 block 6.3µM, LMNA splice mod inconclusive (no result: IMPase inh)
CCN(CC)c1ccc(C(=O)N/N=C/c2ccccc2OC(F)F)cc1	LMNA splice mod inconclusive (no result: IMPase inh, PNC inhibitor, HPGD block)
N#CCCCN1C(=O)C(=C(C#N)C#N)c2ccccc21	ALDH1A1 block 0.79µM (no result: IMPase inh, PNC inhibitor, HPGD block)
CCCCCC(=O)/C=C/C=C\C/C=C\C/C=C\CCCC(=O)O	none (no result: IMPase inh, PNC inhibitor, LMNA splice mod)
CC(=O)c1ccc(N2C(=O)[C@@H]3C(C(=O)CCN4C(=O)c5ccccc5C4=O)=NN[C@@H]3C2=O)cc1	PNC inhibitor -108 (no result: IMPase inh)
O=c1ccc2cc3c([nH]c4ccc(Br)cc43)oc-2c1O	HPGD block 16µM, ALDH1A1 block 7.9µM
Cc1cccc(-c2noc(-c3cc4ccccc4oc3=O)n2)c1	PNC inhibitor -106, HPGD block inconclusive, ALDH1A1 block inconclusive
O=S(=O)(c1cccs1)N1CCN(S(=O)(=O)c2cccs2)CC1	LMNA splice mod inconclusive (no result: IMPase inh, PNC inhibitor, HPGD block)
O=Cc1cnc(N2CCN(Cc3ccccc3)CC2)s1	ALDH1A1 block 0.79µM (no result: IMPase inh, PNC inhibitor, HPGD block, LMNA splice mod)
COc1cccc(-n2nnnc2SCC(=O)N2CCCc3ccccc32)c1	PNC inhibitor inconclusive, ALDH1A1 block 5.62µM
CCN1C(=O)[C@H]2[C@H]3[C@H](O)[C@H](O)C/C(=N/NC(=O)OCc4ccc(OC)cc4)[C@@H]3CC[C@@H]2C1=O	none (no result: Luc counter, IMPase inh, PNC inhibitor, HPGD block, LMNA splice mod)
Cc1ccc(C(=O)O[C@H](C(=O)O)[C@@H](OC(=O)c2ccc(C)cc2)C(=O)O)cc1 (tested in a mixture with another compound)	none (no result: IMPase inh, PNC inhibitor)
O=C(/C=C/Nc1ccc(F)c(F)c1)c1cccs1	none (no result: Luc counter, HPGD block)
COc1ccc(C2=NN(CCC(=O)NCCc3ccccc3)C(=O)CC2)cc1	none (no result: Luc counter, IMPase inh, PNC inhibitor, HPGD block, ALDH1A1 block)
